{"source": "PubChem BioAssay AID803", "about": "(The Scripps Research Institute Molecular Screening Center, 2007)", "note": "About 680 (0.49%) of roughly 140,000 compounds were called active. Only a selection was taken, and actives are over-represented in it overall. Unmarked numbers belong to inactive results. No stated cut-off is given here; in the data, active means activation above about 5% (passing the limit was not always enough); inactive means the rest.", "data": [{"molecular_target": "Galanin receptor type 2 (Homo sapiens) (UniProt O43603)", "sequence (O43603 whole entry, looked up)": "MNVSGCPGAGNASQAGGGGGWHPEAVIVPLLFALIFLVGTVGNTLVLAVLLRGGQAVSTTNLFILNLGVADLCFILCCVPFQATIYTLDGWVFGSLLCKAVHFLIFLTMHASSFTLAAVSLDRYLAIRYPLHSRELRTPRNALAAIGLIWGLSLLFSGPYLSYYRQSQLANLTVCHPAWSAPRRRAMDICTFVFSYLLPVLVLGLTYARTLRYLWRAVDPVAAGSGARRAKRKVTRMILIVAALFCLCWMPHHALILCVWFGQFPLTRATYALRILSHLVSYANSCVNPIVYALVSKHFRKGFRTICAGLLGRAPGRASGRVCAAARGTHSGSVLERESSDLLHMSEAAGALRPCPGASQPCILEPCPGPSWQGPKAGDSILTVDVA", "assay": "GALR2 receptor agonists, primary screen, cell-based (AID 803);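 further: 0% = vehicle buffer wells and 100% = reference agonist at full effect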", "conditions": "GALR2-expressing cells, agonist activation read-out; at 5.6 µM; active compounds read high", "values": [{"smiles": "CNC(=S)N/N=C/c1ccc(OCc2ccccc2)c(Br)c1", "activation": "7.44% (active)"}, {"smiles": "COc1ccc2nc(Nc3nc4ccc(NC(C)=O)cc4s3)sc2c1", "activation": "2.62%"}, {"smiles": "C=CCN(CC=C)S(=O)(=O)c1ccc(C(=O)Nc2sc3c(c2C(N)=O)CCCCC3)cc1", "activation": "-0.72%"}, {"smiles": "Cc1ccc2nc(-c3ccccc3)cc(C(=O)O)c2c1", "activation": "-0.75%"}, {"smiles": "CC/C(C)=N/Nc1nc2sc3c(c2c(=O)[nH]1)CC(C)(C)OC3", "activation": "25.2% (active)"}, {"smiles": "COc1ccc(-c2cc3ccc(OCc4nn[nH]n4)cc3oc2=O)cc1", "activation": "0.01%"}, {"smiles": "OC(COCc1ccco1)CN1CCN(c2ccccc2)CC1", "note": "(stereo unspecified)", "activation": "-1.72%"}, {"smiles": "Cc1csc(NC(=S)Nc2cccc(Cl)c2)n1", "activation": "-0.28%"}, {"smiles": "CN1OC(COC(=O)c2ccc(Cl)cc2)CC1c1ccccc1", "note": "(stereo unspecified)", "activation": "-1.93%"}, {"smiles": "O=C(CN1C2=NCCN2c2ccccc21)c1cccs1", "activation": "0.13%"}, {"smiles": "O=C1COc2ccc(NC(=O)N3CCN(c4ccc(F)cc4)CC3)cc2N1", "activation": "12.7% (active)"}, {"smiles": "O=C1N/C(=C/c2cccn2-c2ccccc2)C(=O)N1c1cccc(Cl)c1", "activation": "6.96% (active)"}, {"smiles": "CCN(C(=O)CSc1ncn[nH]1)c1cccc2ccccc12", "activation": "144% (active)"}, {"smiles": "O=C1c2cccc3cccc(c23)N1CN1CCN(c2ccccn2)CC1", "activation": "-1.31%"}, {"smiles": "CC1(C)CC(=O)C=C(NCCN2CCNCC2)C1", "activation": "33.1% (active)"}, {"smiles": "CCn1c(SCc2ccc(C)cc2)nnc1-c1nn(-c2ccccc2)ccc1=O", "activation": "-0.25%"}, {"smiles": "COc1ccccc1N1N=C(c2cccs2)CC1c1ccccc1", "note": "(stereo unspecified)", "activation": "13.1% (active)"}, {"smiles": "CC(C)(C)OC(=O)c1c(N)n(CCCN2CCCC2=O)c2nc3ccccc3nc12", "activation": "3.75%"}, {"smiles": "CCC(CC)C(=O)N1CCN(c2cccc(C)c2C)CC1", "activation": "-1.21%"}, {"smiles": "CCc1nnc(NS(=O)(=O)c2ccc(N=Cc3c(C)[nH]n(-c4ccc(C)cc4)c3=O)cc2)s1", "activation": "-3.95%"}, {"smiles": "CCOC(=O)c1oc2c(CN3CCN(C)CC3)c(O)ccc2c(=O)c1-c1ccc(Br)cc1", "activation": "-1.12%"}, {"smiles": "O=C(Nc1cccc2ncccc12)c1ccc(-c2ccc(Cl)cc2Cl)o1", "activation": "-3.29%"}, {"smiles": "N=c1n(CCc2ccccc2)c2ccccc2n1Cc1ccccc1F", "activation": "-1.04%"}, {"smiles": "O=C(O)CCC(=O)N(Cc1cccs1)Cc1cccs1", "activation": "0.14%"}, {"smiles": "Cc1[nH]c2ccccc2c1/C=N\\NC(=O)Cn1nnc(-c2ccccc2)n1", "activation": "5.32% (active)"}, {"smiles": "COC(=O)c1ccc(NC(=O)Nc2ccc(C)cc2)cc1", "activation": "-1.78%"}, {"smiles": "COc1ccc(C(C[N+](=O)[O-])n2nc(C)cc2C)cc1", "note": "(stereo unspecified)", "activation": "5.52% (active)"}, {"smiles": "CCNc1nc(NC(C)C)nc(N2CC(=O)N(CC(=O)OCC)C2=N)n1", "activation": "0.96%"}, {"smiles": "COc1cc(NC(=S)NCCSc2ccc(C)cc2)cc(OC)c1", "activation": "-1.5%"}, {"smiles": "CC(C)NC(=O)C(=O)NCCCOC(C)C", "activation": "-1.05%"}, {"smiles": "CC1(C)CC(=O)C=C(NCCCNC2CCCCC2)C1", "activation": "-0.48%"}, {"smiles": "Cc1ccc(C(=O)Nc2ccc(C)c(S(=O)(=O)N(C)C)c2)s1", "activation": "0.14%"}, {"smiles": "COc1ccc(C2CC(c3cccs3)=NN2C(=O)COC(=O)c2cc3ccccc3cc2O)cc1OC", "note": "(stereo unspecified)", "activation": "0.22%"}, {"smiles": "CC(=O)Nc1ccc(/C(C)=N/NC(=O)CN(c2ccccc2Br)S(C)(=O)=O)cc1", "activation": "-0.42%"}, {"smiles": "O=C(NCCc1ccccc1)/C(=C\\c1ccc([N+](=O)[O-])cc1)NC(=O)c1ccccc1", "activation": "-1.62%"}, {"smiles": "Cc1ccc(C(=O)NC(=S)NCCN2CCOCC2)cc1", "activation": "-1.71%"}, {"smiles": "CC(Sc1cccc[n+]1[O-])C(=O)Nc1cccc(S(=O)(=O)N2CCOCC2)c1", "note": "(stereo unspecified)", "activation": "-0.5%"}, {"smiles": "CCCn1nc(NS(=O)(=O)c2ccccc2)c2cc3cc(C)ccc3nc21", "activation": "-2.05%"}, {"smiles": "CCCOc1ccc(C(=O)C(CCC(CNCC)C(=O)c2ccc(OCCC)cc2)CNCC)cc1", "note": "(stereo unspecified)", "activation": "24.7% (active)"}, {"smiles": "CCOC(=O)Cn1c(SC)nc2sc3c(c2c1=O)CC(C)(C)OC3", "activation": "-1.18%"}, {"smiles": "Cn1c(=O)c2c(nc(N3CCCCCC3)n2CC(=O)c2ccc(Br)cc2)n(C)c1=O", "activation": "-0.03%"}, {"smiles": "CCCCOc1ccc(C(=O)NCc2ccco2)cc1", "activation": "-1.35%"}, {"smiles": "Cc1cc(O)ccc1NC1=CC(=O)CC(C)(C)C1", "activation": "-0.24%"}, {"smiles": "CC(=O)NCCC(=O)Nc1nc(C)c(Cc2ccc3c(c2)OCO3)s1", "activation": "-0.64%"}, {"smiles": "O=[N+]([O-])c1ccccc1SNc1ccccn1", "activation": "10.3% (active)"}, {"smiles": "CC(=O)NC(Cc1ccccc1)C(=O)NC1CCN(c2ncccc2[N+](=O)[O-])CC1", "note": "(stereo unspecified)", "activation": "-0.16%"}]}]}
